# Measurements taken from PubChem BioAssay (NCI).
# This is part of a sample that, as a whole, favours compounds with a hit. Of some 83,000 tested, about 20% had one in any assay.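 Single-dose data. Exposure time 48 hours. Values below 10 considered active.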 A number with no mark means an inactive call. The source made the active and inactive calls.
# Legend:
# Test in all cases: NCI-60 one-dose screen, 48 h (100 = growth as untreated, 0 = no growth, -100 = all killed)
# Conditions in all cases: 10 µM unless noted
# NCI-H23 lung = test system: NCI-H23 lung
# NCI-H226 lung = test system: NCI-H226 lung
# NCI-H322M lung = test system: NCI-H322M lung
# HOP-62 NSCLC = test system: HOP-62 NSCLC
# NCI-H460 lung = test system: NCI-H460 lung
# HOP-92 NSCLC = test system: HOP-92 NSCLC
# NCI-H522 lung = test system: NCI-H522 lung
# A549/ATCC NSCLC = test system: A549/ATCC NSCLC
# 786-0 renal = test system: 786-0 renal
# DU-145 prostate = test system: DU-145 prostate
# K-562 leukemia = test system: K-562 leukemia
# MALME-3M melanoma = test system: MALME-3M melanoma
# MDA-MB-231 breast = test system: MDA-MB-231 breast
# RXF 393 renal = test system: RXF 393 renal
# SF-268 CNS = test system: SF-268 CNS
# SF-295 CNS = test system: SF-295 CNS
# SF-539 CNS = test system: SF-539 CNS
# UACC-257 melanoma = test system: UACC-257 melanoma
# M14 melanoma = test system: M14 melanoma
Structure (SMILES),growth (NCI-H23 lung),growth (NCI-H226 lung),growth (NCI-H322M lung),growth (HOP-62 NSCLC),growth (NCI-H460 lung),growth (HOP-92 NSCLC),growth (NCI-H522 lung),growth (A549/ATCC NSCLC),growth (786-0 renal),growth (DU-145 prostate),growth (K-562 leukemia),growth (MALME-3M melanoma),growth (MDA-MB-231 breast),growth (RXF 393 renal),growth (SF-268 CNS),growth (SF-295 CNS),growth (SF-539 CNS),growth (UACC-257 melanoma),growth (M14 melanoma)
CSc1nc2sc3cc(Cl)ccc3n2c(=N)c1C#N,82.2%,57%,107%,119%,92.7%,77%,94.3%,62.3%,47.6%,96.1%,110%,40.1%,72.8%,-0.36% (active),47.3%,26.1%,70.2%,45.7%,82.4%
CC(=O)c1cc2c(o1)C(=O)c1ccccc1C2=O,-33.2% (active),-59.1% (active),-92.7% (active),-57.9% (active),-71.8% (active),-9.05% (active),-56.8% (active),-44.4% (active),-93.4% (active),-97.8% (active),-24.9% (active),-97.9% (active),-21.5% (active),-93.8% (active),-62.6% (active),-93.4% (active),-98.5% (active),-88.5% (active),-88.4% (active)
Cn1cc(Nc2nccc(-c3ccc(N4CCCC4)c(C#N)c3)n2)cn1,63.3%,78.9%,52%,25.5%,8.94% (active),67%,22%,22.6%,42.7%,55.7%,9.73% (active),54.4%,63.9%,43.9%,45.9%,71.3%,43.8%,69.6%,17.2%
CC(C)CCC[C@@H](C)[C@H]1CCC2C3=CCC4C(=O)C=CC(=O)C4C3CC[C@@]21C (stereo partly specified),8.4% (active),42%,42.6%,12.1%,2.88% (active),-28.9% (active),-46.1% (active),8.75% (active),-5.66% (active),26.6%,9.94% (active),,28.6%,-66.6% (active),20.4%,-61.2% (active),-25.6% (active),-3.37% (active),17.5%
Clc1ccc(-c2nnc(Cn3ccnc3)o2)cc1,93.9%,102%,113%,89.3%,112%,132%,115%,100%,94%,115%,95.8%,120%,102%,,103%,119%,98.9%,111%,87.1%
COC(=O)[C@]12CC[C@@H](C)[C@H](C)[C@@H]1C1=CC[C@@H]3[C@@]4(C)C(C=O)=C[C@@](C)(CO)C4=CC[C@@]3(C)[C@]1(C)CC2,31.7%,58.5%,61.3%,83.8%,17.5%,38%,28.1%,29.1%,45.2%,39.9%,16.4%,60.1%,53.2%,,48.3%,24.9%,29.8%,,28.5%
CCN(CC)CCNc1ccc(C)c2sc3cc(C)ccc3c(=O)c12,72.3%,95.5%,68.8%,62.9%,43%,25.2%,44.2%,56.2%,42.9%,67%,-19.6% (active),72.5%,19.4%,59.1%,59.1%,72.9%,76.3%,65.5%,-46.2% (active)
Cc1cc(NS(=O)(=O)c2ccccc2)c(OS(=O)(=O)c2ccccc2)cc1C,98.6%,101%,110%,105%,106%,88.1%,97.4%,104%,112%,120%,88.8%,113%,101%,111%,105%,113%,98.5%,109%,96.8%
C=CC(=O)N[C@@H](Cc1ccc(-c2cc(Cl)cc(Cl)c2)cc1)[C@@H](O)[C@H](O)C(=O)O,99.9%,84.9%,105%,79%,105%,93.9%,67.7%,79%,98.6%,109%,101%,96.6%,104%,,101%,100%,94.9%,,99.4%
COc1ccc(CN2C(=O)/C(=C\c3cc(OC)c(OC)c(OC)c3)c3ccccc32)cc1,-8.08% (active),11.8%,19.6%,-33% (active),-53% (active),0.884% (active),-54.1% (active),9.31% (active),1.15% (active),9.87% (active),5.28% (active),,5.55% (active),-69.6% (active),10.4%,-46% (active),-84.9% (active),-9.5% (active),-32% (active)
O=C1CSC(c2ccccc2O)N1c1nnc(Cn2cnnc2)o1 (stereo unspecified),77.3%,78.5%,87.3%,78.7%,86.9%,53.9%,98.1%,97.7%,25.8%,105%,82.6%,96.2%,73.7%,,82.9%,94%,89.7%,96.4%,69%
COc1cc(C2CC(=O)Nc3n[nH]c(-c4ccccc4)c32)cc(OC)c1OC (stereo unspecified),81.6%,91.8%,94.1%,58%,67.5%,77.4%,30.1%,46%,75.3%,102%,24.6%,68.5%,63.9%,,90.7%,75.5%,81.2%,,53.3%
CC1(C)N=C(N)N=C(N)N1c1cccc(CN)c1,93.2%,92.7%,94.3%,92.3%,111%,80.5%,80.7%,91%,99.1%,109%,116%,,98.8%,103%,101%,94.7%,99.3%,86.5%,96.7%
O=C(CC1Sc2ccccc2NC1=O)NNc1ccc(F)cc1 (stereo unspecified),95.3%,84.4%,86.8%,57.1%,93.1%,71.4%,71.1%,92.5%,78.1%,98%,13.6%,112%,84.9%,,72.1%,31%,94.8%,92.4%,31.3%
COc1cc2c(c(OC)c1OC)C(=O)/C(=C/c1cc(C)c(O)c(C)c1)S2,36.9%,34.3%,40.8%,46.5%,12.7%,54.6%,14.6%,44.4%,42.6%,12.3%,21.3%,45.6%,37.7%,-10.4% (active),56.4%,13.7%,7.47% (active),78.2%,28.8%
CCOC(=O)Cc1csc2nc(-c3ccccc3)nn12,97.9%,101%,125%,103%,108%,79.1%,103%,105%,92%,108%,128%,,104%,110%,105%,127%,95.6%,119%,104%
